Screening results: PubChem BioAssay, several laboratories
CYP2C19 act: activators of human cytochrome P450 2C19; activation factor at 5 µM; recombinant CYP2C19, luciferin-H EGE luminescence; stronger effect = higher value; 0 = fully inhibited enzyme, 1 = untreated enzyme; 96,000 tested, under 10 active; P33261; AID 1025;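 active = activation factor of at least 2 at 5 µM in the primary screen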;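 note: 0 = wells with 2.5 mM tranylcypromine and 1 = vehicle-only wells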
EphB4 antag: antagonists of human EphB4-ephrin-B2 interaction; P54760; EphB4 LBD / TNYL-RAW-Alexa532 peptide, fluorescence polarization; inhibition, % at 7 µM; actives 0.15% (n = 97,000);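 active = inhibition above the screen-wide mean inhibition plus 3 SD, cut at about 15% in these data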;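 note: 0% = DMSO wells and 100% = excess unlabeled TNYL-RAW peptide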
CYP2C19 inh: blocks human cytochrome P450 2C19; P33261; CYP2C19 Supersomes, luciferin-H EGE luminescence, 30 min; inhibition, % at 5 µM; actives 21% (n = 96,000);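 active = CYP2C19 inhibition above a set limit at 5 µM in the primary screen, cut at about 50% in these data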;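 note: plate controls were negative control wells for no effect and 2.5 mM tranylcypromine positive control for full effect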
CYP2C9 inh: blocks human cytochrome P450 2C9. P11712. CYP2C9 Supersomes, luciferin-H conversion, luminescence. inhibition, % at 5 µM. actives 20% (n = 96,000). AID 777;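 active = blocking of liver enzyme CYP2C9 beyond about 50% at 5 µM, limit read from the data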
CYP2C9 act: increases human cytochrome P450 2C9 activity. activation factor at 5 µM. actives 1.4% (n = 96,000). recombinant CYP2C9, luciferin-H conversion, luminescence; stronger effect = higher value; factor 1 = untreated enzyme, 0 = blocked. AID 1024;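 active = activation factor of 2 or more for CYP2C9 at a 5 µM dose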;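 note: 0 = sulfaphenazole-blocked wells and 1 = vehicle-only wells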
* = called active by the depositor; . = no result given. Shown are actives, neighbours in structure and some others; about 27% of the full set was active somewhere.

SMILES	CYP2C19 act	EphB4 antag	CYP2C19 inh	CYP2C9 inh	CYP2C9 act
CCCN1C(=O)/C(=C/c2cc(C)n(C)c2C)SC1=Nc1ccc(OC)cc1	1.1	0	-5	10	0.9
COCCNc1nc2c(c(=O)n(C)c(=O)n2C)n1Cc1cccc(C(F)(F)F)c1	0.8	-4	24	6	0.9
O=C(CSc1nnc(COc2ccc(F)cc2)o1)N1c2ccccc2CCc2ccccc21	0.2	.	83*	96*	0
Cn1nnnc1CCOCCc1nnnn1C	1	4	-2	2	1
CC(C)OCCCN1CN(S(=O)(=O)c2ccc(Cl)cc2)c2nc3ccccc3nc21	0.6	-5	38	28	0.7
COc1ccc(NC(=O)COC(=O)[C@@H]2CCCN2C(=O)c2cccs2)c(OC)c1	0.6	5	42	56*	0.4
Cc1cccc(NC(=O)NCCc2c[nH]c3ccccc23)c1	0.1	-5	93*	-61	1.6
Cc1ccccc1Cn1cc(S(=O)(=O)CC(=O)N2CCCCC2)c2ccccc21	.	5	.	.	.
Cc1ccn2c(/C=N/OCc3ccc(F)cc3)c(-c3ccc(Cl)cc3)nc2c1	1.2	0	-18	7	0.9
CCOC(=O)Cn1c(=NC(=O)CSC(C)=O)sc2ccccc21	0.6	.	40	81*	0.2
O=C(Nc1nc(=O)c2ccccc2s1)c1ccc(Cl)cc1	0.4	-8	62*	39	0.6
O=C(NC1CCCCC1)c1sc(=S)n2c1[nH]c(=O)c1ccccc12	0.3	4	72*	95*	0.1
O=S(=O)(NCCc1ccncc1)c1ccc(Br)cc1	0	-4	100*	98*	0
Cn1c(-c2sc3cc(C(F)(F)F)cnc3c2-c2cccnc2)n[nH]c1=S	0.9	-3	11	49	0.5
O=C1CCC(=O)N1CCC(c1ccc(F)cc1)c1ccco1 (stereo not given)	1	3	3	-46	1.5
CC(=O)c1cc(-c2ccccc2)n(CC(=O)NC2CCCC2)c1C	0.8	4	17	22	0.8
O=C(O)c1c2c(nc3ccc(S(=O)(=O)N4CCC(C(=O)N5CCCCC5)CC4)cc13)CCCC2	1.1	-1	-5	6	0.9
O=C(NC1CCS(=O)(=O)C1)c1cnccn1 (stereo not given)	1	0	5	-2	1
O=C1CCC(=O)N1c1nc2nc(-c3ccccc3)cc(-c3ccccc3)n2n1	0.9	.	12	27	0.7
CC(=O)c1ccc(Nc2nc(C)nc3c2oc2ccccc23)cc1	1.2	.	-16	12	0.9
Cc1ccc(N)cc1CN1CCCC1=O	0.9	.	11	7	0.9
COc1ccc(-c2nc3ccccc3n2Cc2ccccc2)cc1	0.2	1	76*	96*	0
Cc1cc2cc(CN(Cc3ccco3)C(=O)NCc3ccccc3)c(=O)[nH]c2cc1C	0.6	-2	39	36	0.6
COc1ccc(Cl)cc1NC(=O)C(C)N1CCN(C/C=C/c2ccccc2)CC1 (stereo not given)	0	4	97*	91*	0.1
CC(C)C(=O)N(c1ccc2oc(=O)sc2c1)S(=O)(=O)c1ccccc1	0.9	-8	7	3	1
SMILES	CYP2C19 act	EphB4 antag	CYP2C19 inh	CYP2C9 inh	CYP2C9 act
Cc1c(N=C2C(=O)Nc3ccccc32)c(=O)n(-c2ccccc2)n1C	1	-6	-2	-11	1.1
CCOCCCNC(=O)C(NC(=O)c1ccc2c(c1)OCO2)c1ccc(OC)cc1 (stereo not given)	1.1	-4	-6	-2	1
COc1ccc(S(=O)(=O)Cc2ccccc2)cc1N	0.4	.	62*	-120	2.2*
O=C(COc1ccc(Cl)cc1)N1CCCC1	.	3	.	.	.
O=S(=O)(Nc1cccc(CCc2ccccn2)c1)c1ccc2ccccc2c1	0	2	99*	27	0.7
Cc1ccc(OC(=O)c2ccc(C)c(C)c2)cn1	0.9	-2	10	28	0.7
Cc1cnc(NC(=O)c2cc3c(C)nn(-c4ccccc4)c3s2)s1	0.4	-1	56*	66*	0.3
COC(=O)COc1ccc(S(=O)(=O)NCC2CCCO2)cc1Cl (stereo not given)	0.8	1	17	-6	1.1
COc1ccc(NC(=O)CSc2nnc(Cc3cccn3C)n2-c2ccc(OC)cc2)cc1	0.6	.	40	59*	0.4
Oc1ccccc1-c1cc(-c2ccco2)[nH]n1	0.6	-12	38	51*	0.5
CN(C)C=Nc1ncc2c([nH]c3ccccc32)c1C#N	0.4	-1	63*	50	0.5
